From the supplement of paper PMC6411743 come the findings set out here.

This assay concerns the target T1, UniProt Q92796-3|Q5JUW8|Q92796.
T1 sequence (whole entry): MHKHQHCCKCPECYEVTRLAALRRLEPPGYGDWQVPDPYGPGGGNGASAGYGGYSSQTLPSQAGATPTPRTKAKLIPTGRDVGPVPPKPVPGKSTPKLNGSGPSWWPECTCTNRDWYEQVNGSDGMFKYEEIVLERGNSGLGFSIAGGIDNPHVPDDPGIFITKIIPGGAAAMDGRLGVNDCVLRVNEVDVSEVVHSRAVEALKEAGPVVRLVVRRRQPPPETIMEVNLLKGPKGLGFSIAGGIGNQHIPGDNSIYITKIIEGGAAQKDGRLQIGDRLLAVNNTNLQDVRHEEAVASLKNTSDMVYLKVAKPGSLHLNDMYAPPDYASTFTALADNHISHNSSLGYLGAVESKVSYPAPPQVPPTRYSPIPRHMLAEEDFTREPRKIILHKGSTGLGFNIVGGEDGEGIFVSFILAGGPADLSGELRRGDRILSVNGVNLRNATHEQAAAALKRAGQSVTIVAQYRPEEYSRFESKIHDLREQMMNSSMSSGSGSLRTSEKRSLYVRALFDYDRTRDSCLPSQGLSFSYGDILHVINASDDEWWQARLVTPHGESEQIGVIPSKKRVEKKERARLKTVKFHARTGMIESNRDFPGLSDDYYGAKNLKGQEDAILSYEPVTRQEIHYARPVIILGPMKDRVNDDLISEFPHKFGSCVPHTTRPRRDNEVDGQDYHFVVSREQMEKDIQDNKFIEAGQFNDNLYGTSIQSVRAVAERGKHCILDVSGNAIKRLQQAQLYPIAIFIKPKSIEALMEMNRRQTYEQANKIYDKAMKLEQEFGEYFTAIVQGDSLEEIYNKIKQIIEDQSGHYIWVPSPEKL
The assay can be described thus: NP40-soluble protein abundance relative to vehicle (solubility fold change) (ratio); higher = more soluble protein in presence of GTP. The procedure, abridged: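 Crude Jurkat lysate, prepared by Dounce homogenisation, was exposed to eight concentrations from 0.1 to 10 mM for 10 min at room temperature and then 3 min at 37 °C. Solubilisation used 0.8% NP40 with benzonase for 60 min at 4 °C, followed by ultracentrifugation and TMT labelling of the supernatant for LC-MS/MS. After vsn normalisation of intensities, each value is the fold change against the detergent-processed vehicle within each replicate, across three independent experiments.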

Each structure is given as a SMILES string. ± gives the standard deviation of the averaged measurements. Targets with the largest changes are over-represented here; the source holds about 5,400 in all.

Turning to `Nc1nc2c(ncn2[C@@H]2O[C@H](COP(=O)(O)OP(=O)(O)OP(=O)(O)O)[C@@H](O)[C@H]2O)c(=O)[nH]1` [guanosine triphosphate], the NP40-soluble protein abundance came out at 1.15 ± 0.034 (concentration: 0.1mM); 1.17 ± 0.023 (concentration: 0.5mM); 1.17 ± 0.037 (concentration: 1mM); 1.17 ± 0.038 (concentration: 2mM); 1.13 ± 0.03 (concentration: 4mM); 1.12 ± 0.07 (concentration: 6mM). The NP40-soluble protein abundance is, setting by setting: (concentration: 8mM) 1.18 ± 0.018; (concentration: 10mM) 1.14 ± 0.037.
